# In PubChem BioAssay (Tox21):
# Unmarked numbers belong to inactive results. Inconclusive results are not listed. A call without a number means that no potency is given here. Calls of active or inactive are those of the source. Unless noted, calls come from the whole dose curve; as a rule, active = well fitted curve in the direction sought with a large enough effect in the repeat runs; inconclusive = weak or mixed curves; inactive = no such curve, though single readings can be large; an effect the other way counts as inactive or inconclusive.
# Assays:
# [1] = qHTS assay to identify small molecule antagonists of the estrogen related receptor (ERR) signaling pathway - cell viability counter screen (AID 1224818);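 note: viability measured after 17.5 h of compound exposure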
# Procedure, shortened: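 Cytotoxicity counter screen: fluorescence from CellTiter-Fluor, added after 17.5 h compound exposure at 37 C and read 30 min later. ERR cell line seeded at 2,000 cells/well, preincubated 6 h before dosing.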
# [2] = qHTS assay to identify small molecule agonists of the estrogen related receptor (ERR) signaling pathway (AID 1224820)
# Procedure, shortened: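 Following a 6 h settling period, 2,000 ERR cells per well receive DMSO-dissolved compounds by pin tool and incubate 18 h at 37 C; agonist activity is scored from One-Glo luminescence read 30 min post-addition.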
# [3] = tested on: estrogen-related receptor alpha (ERRalpha) with PGC-1alpha coactivator, human; assay: qHTS assay to identify small molecule antagonists of the estrogen related receptor signaling pathway with the pleiotropic PPARgamma coactivator (PGC) (AID 1224821; calls by dose curve; note: nearly all actives have a fitted effect of over 50% in size; note: potency is the fitted concentration of half-maximal effect)
# Procedure, shortened: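 Screening used NTP's PGC/ERR cells, dosed via pin tool with compound in DMSO alongside positive and negative controls. After 18 h at 37 C, One-Glo reagent sat 30 min at room temperature before luminescence detection.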
# [4] = qHTS assay to identify small molecule antagonists of the estrogen related receptor signaling pathway with the pleiotropic PPARgamma coactivator (PGC) cell viability counter screen (AID 1224822)
# Procedure, shortened: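 Viability counter-screen read by fluorescence intensity after 30 min with CellTiter-Fluor at 37 C; PGC/ERR reporter cells were exposed to compounds for 17.5 h at 37 C following a 6 h preincubation.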
# [5] = qHTS assay to identify small molecule agonists of the estrogen related receptor signaling pathway with the pleiotropic PPARgamma coactivator (PGC) (AID 1224823)
# Procedure, shortened: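 In this quantitative high-throughput screen, an 18 h, 37 C treatment of PGC/ERR cells with compounds in DMSO preceded a One-Glo luminescence read taken after 30 min at room temperature.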
# [6] = qHTS assay to identify small molecule antagonists of the estrogen related receptor (ERR) signaling pathway (AID 1224819; note: nearly all actives have a fitted effect of over 50% in size; note: potency is the fitted concentration of half-maximal effect)
# Procedure, shortened: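 LOPAC library screened for antagonism as reduced One-Glo luminescence in ERR reporter cells (2,000/well). Compounds were added after 6 h pre-incubation and left 18 h at 37C; reading followed a 30 min room-temperature reagent step.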
# [7] = qHTS assay to identify small molecule antagonists of the estrogen related receptor (ERR) signaling pathway from Tox21 library - cell viability counter screen (AID 1224834); note: nearly all actives have a fitted effect of over 30% in size
# Procedure, shortened: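 CellTiter-Fluor fluorescence, read after 30 min at 37 C, measures viability of ERR cells. Cells plated at 2,000/well and incubated 6 h before pin-tool compound addition, then exposed 17.5 hours at 37 C.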
# [8] = qHTS assay to identify small molecule antagonists of the estrogen related receptor signaling pathway with the pleiotropic PPARgamma coactivator (PGC) from Tox21 10K library - cell viability counter screen (AID 1224840; active = well fitted cell-killing curve with a large enough effect in the repeat runs, not every such curve was filed as active; note: nearly all actives have a fitted effect of over 40% in size)
# Procedure, shortened: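 Counter-screen for cytotoxicity: after 17.5 h compound exposure at 37 C, CellTiter-Fluor reagent added to PGC/ERR cells for 30 min and fluorescence read. Cells were seeded at 2,000 per well 6 h before dosing.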
# [9] = qHTS assay to identify small molecule antagonists of the estrogen related receptor signaling pathway with the pleiotropic PPARgamma coactivator (PGC) from Tox21 10K library (AID 1224841; call rule not given here; note: actives are mostly falling curves and most rising ones were filed inactive; nearly all actives have a fitted effect of over 50% in size)
# Procedure, shortened: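 Luminescence (One-Glo, 30 min at room temperature) after 18 h compound treatment at 37 C of PGC/ERR reporter cells plated at 2,000 cells/well and settled 6 h beforehand.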
# [10] = qHTS assay to identify small molecule agonists of the estrogen related receptor signaling pathway with the pleiotropic PPARgamma coactivator (PGC) from Tox21 10K library (AID 1224842); note: nearly all actives have a fitted effect of over 15% in size
# Procedure, shortened: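 PGC/ERR reporter cell line, 2,000 cells per well, incubated 6 h at 37 C before 23 nL compound in DMSO was added. After 18 h at 37 C, One-Glo luminescence read following 30 min at room temperature.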
# [11] = qHTS assay to identify small molecule antagonists of the estrogen related receptor (ERR) signaling pathway from Tox21 library (AID 1224848); note: nearly all actives have a fitted effect of over 50% in size
# Procedure, shortened: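 Compounds dissolved in DMSO are pin-transferred onto ERR reporter cells (2,000 per well) that have settled for 6 h at 37 C. Plates then incubate 18 h at 37 C before ONE-Glo luciferase reagent and a luminescence read 30 min later.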
# [12] = qHTS assay to identify small molecule agonists of the estrogen related receptor (ERR) signaling pathway from Tox21 library (AID 1224849; calls by dose curve; note: nearly all actives have a fitted effect of over 15% in size); conditions: ERR reporter cell line, ONE-Glo luciferase, 18 h; at 92.4 µM (top of the series) unless noted
# Procedure, shortened: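 Luminescent agonist read-out (One-Glo, 30-minute room-temperature incubation) following 18-hour compound treatment at 37 C of the ERR cell line, which had been plated 6 hours before dosing.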
# [13] = target: Acetylcholinesterase (Homo sapiens) (UniProt P22303); assay: Acetylcholinesterase (AChE) small molecule antagonists: colormetric cell-based qHTS assay (AID 1347395; calls by dose curve; note: nearly all actives have a fitted effect of over 30% in size)
# Chain of Acetylcholinesterase (Homo sapiens) (P22303 whole entry, looked up): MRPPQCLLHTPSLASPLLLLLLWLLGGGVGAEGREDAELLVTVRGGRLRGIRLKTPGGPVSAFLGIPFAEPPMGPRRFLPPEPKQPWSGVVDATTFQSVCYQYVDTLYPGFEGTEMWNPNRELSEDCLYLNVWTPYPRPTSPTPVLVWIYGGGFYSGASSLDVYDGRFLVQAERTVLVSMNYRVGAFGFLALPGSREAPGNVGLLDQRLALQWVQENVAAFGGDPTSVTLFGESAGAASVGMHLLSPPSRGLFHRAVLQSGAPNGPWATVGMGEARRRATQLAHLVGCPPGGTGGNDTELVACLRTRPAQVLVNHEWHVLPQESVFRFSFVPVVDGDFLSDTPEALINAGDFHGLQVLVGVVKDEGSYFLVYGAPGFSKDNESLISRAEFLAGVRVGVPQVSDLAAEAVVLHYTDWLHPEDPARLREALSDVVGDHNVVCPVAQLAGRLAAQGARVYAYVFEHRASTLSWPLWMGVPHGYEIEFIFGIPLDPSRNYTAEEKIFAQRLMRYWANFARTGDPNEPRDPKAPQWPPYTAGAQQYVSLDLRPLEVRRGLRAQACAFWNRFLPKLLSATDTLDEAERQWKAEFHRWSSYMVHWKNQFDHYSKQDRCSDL
# Procedure, shortened: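 Colorimetric read-out: DTNB detects thiocholine released when cellular AChE in SH-SY5Y cells hydrolyses acetylthiocholine. Cells attached overnight, received compound for 30 min at 37 C, then substrate mix for 90 min at 37 C.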
# [14] = target: Acetylcholinesterase (Homo sapiens) (UniProt P22303); assay: Acetylcholinesterase (AChE) small molecule antagonists: enzyme-based qHTS assay (AID 1347397; calls by dose curve; note: nearly all actives have a fitted effect of over 55% in size); conditions: Potency: AChE enzyme activity inhibition; outcome: AChE enzyme activity inhibition
# Procedure, shortened: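 Colorimetric DTNB read-out of thiocholine released from acetylthiocholine by recombinant human AChE (50 mU/mL as dispensed). Compounds were preincubated 30 min at RT before substrate/DTNB addition, with a 10 min RT reaction.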
# [15] = target: Acetylcholinesterase (Homo sapiens) (UniProt P22303); assay: Acetylcholinesterase (AChE) small molecule antagonists: fluorescence cell-based qHTS assay (AID 1347398; calls by dose curve; note: nearly all actives have a fitted effect of over 50% in size); conditions: Potency: AChE activity; outcome: AChE activity
# Procedure, shortened: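 SH-SY5Y, 2,000 cells/well, attached overnight; cmpd 30 min 37 C; acetylthiocholine/Thiolite Green cocktail 40 min RT; fluorescence Ex/Em 490/520 nm.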
# [16] = target: Acetylcholinesterase (Homo sapiens) (UniProt P22303); assay: Acetylcholinesterase (AChE) small molecule antagonists: enzyme-based qHTS assay with human liver microsomes (AID 1347399; calls by dose curve; note: nearly all actives have a fitted effect of over 60% in size); conditions: Potency: qHTS inhibition; outcome: qHTS inhibition
# Procedure, shortened: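 Recombinant human AChE (50 mU/mL in the enzyme mix) and human liver microsomes (0.25 mg/mL final) were preincubated with compound and NADPH (0.25 mg/mL final) for 30 min at 37 C. Acetylthiocholine/DTNB was then added; thiocholine was read colorimetrically after 10 min at room temperature.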
compound,measurement,setting,value
CC(=O)OCC1=C(C(=O)[O-])N2C(=O)[C@@H](NC(=O)CCC[C@@H](N)C(=O)[O-])[C@H]2SC1.[Zn+2],Potency,[1],inactive
same,Potency,[2],inactive
same,Potency,[3],inactive
same,Potency,[4],inactive
same,Potency,[5],inactive
N[C@@]1(C(=O)O)CC[C@@H](C(=O)O)C1,Potency,[6],inactive
same,Potency,[2],inactive
same,Potency,[3],inactive
same,Potency,[4],inactive
Nc1ncnc2c1ncn2[C@@H]1O[C@H](COP(=O)(O)CP(=O)(O)OP(=O)(O)O)C(O)[C@H]1O (stereo partly specified),Potency,[6],inactive
same,Potency,[2],inactive
same,Potency,[3],inactive
same,Potency,[4],inactive
same,Potency,[5],inactive
OC1CCCCC1N1CCC(c2ccccc2)CC1 (stereo unspecified),Potency,[6],inactive
same,Potency,[2],inactive
same,Potency,[3],inactive
same,Potency,[4],inactive
same,Potency,[5],inactive
CC[C@@H]1C(=O)OC[C@@H]1Cc1cncn1C,Potency,[1],inactive
same,Potency,[4],inactive
CCCN(CCC)C1CCc2ccc(O)cc2C1 (stereo unspecified),Potency,[6],inactive
same,Potency,[2],inactive
same,Potency,[3],inactive
same,Potency,[5],inactive
NCCc1ccc(S(=O)(=O)F)cc1,Potency,[2],inactive
same,Potency,[3],inactive
same,Potency,[4],inactive
NC(N)=Nc1ccc2[nH]c3c(c2c1)C[C@@]1(O)[C@H]2Cc4ccc(O)c5c4[C@@]1(CCN2CC1CC1)[C@H]3O5,Potency,[6],inactive
same,Potency,[2],inactive
same,Potency,[3],inactive
same,Potency,[5],inactive
O=S1(=O)N(CCN2CC=C(c3c[nH]c4cc(F)ccc34)CC2)c2cccc3c2N1CCC3,Potency,[6],16.2 µM (active)
same,Potency,[2],inactive
same,Potency,[3],23.7 µM (active)
CCn1cnc2c(Nc3cccc(Cl)c3)nc(N[C@@H]3CCCC[C@@H]3N)nc21,Potency,[6],inactive
CN1CCC(c2c[nH]c3ccc(O)cc23)CC1,Potency,[6],inactive
same,Potency,[2],inactive
same,Potency,[3],inactive
same,Potency,[4],inactive
same,Potency,[5],inactive
CC(N)C(=O)OC(C)(C)Cc1ccc(Cl)cc1 (stereo unspecified),Potency,[6],inactive
same,Potency,[2],inactive
same,Potency,[3],inactive
same,Potency,[4],inactive
same,Potency,[5],inactive
same,Potency,[7],inactive
same,Potency,[8],inactive
same,Potency,[9],inactive
same,Potency,[10],inactive
same,Potency,[11],inactive
same,"activity change, positive = activation",[12],8.82% [at 42.5 µM]
same,Potency,[13],inactive
same,Potency,[14],inactive
same,Potency,[15],inactive
same,Potency,[16],inactive
